PubChem BioAssay AID1224853 (National Center for Advancing Translational Sciences (NCATS), 2016)
Records with an inconclusive call do not appear. Unmarked numbers belong to inactive results. Active and inactive are the calls of the source. Calls come from the whole dose curve; as a rule, active = well fitted inhibition curve with a large enough effect; inconclusive = small, poorly fitted or top-dose-only effect; inactive = no such curve, though single readings can be large or run the other way.

Assay: Confirmation assay for measurement of the activity of small molecule inhibitors on Zika virus induced Caspase-3 activity in human astrocytoma cells
Settings: SNB-19 ZIKV-induced caspase-3/7, luminescence, 6 h; series mostly up to 46.1 µM; activity change, negative = inhibition: at the top concentration
How it was run: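 Percent inhibition of Zika-triggered caspase-3 activation is derived from luminescence, scaled between uninfected cells and infected cells. Astrocytoma SNB-19 cells receive compound one hour ahead of a 6 h infection at 2 FFU/cell.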

Compound | activity change, negative = inhibition | Potency
COc1ccnc2c1CCCCC2S(=O)c1nc2ccccc2[nH]1 (stereo not drawn) | -5.51% | –
NC(N)=NN=C(/C=C/c1ccc([N+](=O)[O-])o1)/C=C/c1ccc([N+](=O)[O-])o1 | -27.2% | –
COc1cc(NC(C)CCCN)c2ncccc2c1 (stereo not drawn) | 20.7% | –
CC(C)(C)OC(=O)CN(Cc1ccc(Cl)cc1)Cc1ccc([N+](=O)[O-])s1 | -11.8% [at 88.3 µM] | –
Cc1cccc(C#Cc2ccccc2)n1 | – | 4.89 µM (active)
Cc1nc(-c2ccc(OCC(C)C)c(C#N)c2)sc1C(=O)O | – | 2.45 µM (active)
O=C(Nc1ccc(OC(F)(F)F)cc1)c1sccc1NCc1ccnc2ccccc12 | – | 6.9 µM (active)
O=C(O)c1cccc(-c2noc(-c3ccccc3F)n2)c1 | – | 3.46 µM (active)
CCCCCCOc1ccccc1C(N)=O | 8.7% | –
O[C@@H](COc1cccc2ncccc12)CN1CCN(C2c3ccccc3[C@@H]3[C@H](c4ccccc42)C3(F)F)CC1 (stereo partly drawn) | -9.17% | –
Cc1ccc2c(n1)Oc1ccc(C(C)C(=O)OCC(=O)N(C)C)cc1C2 (stereo not drawn) | – | 10.9 µM (active)
O=C(O)Cc1ccc(-c2ccccc2)cc1 | -25.3% | –
Nc1ncnc2c1ncn2[C@@H]1O[C@@H](CO)[C@H](O)[C@H]1O | 0.711% [at 23.8 µM] | –
CC(=NNC(=S)N1CCC1)c1ccccn1 | 36.6% | –
c1ccc(CCNc2nc(-c3ccccc3)cs2)cc1 | – | 15.5 µM (active)
COc1ccc2nc(NC(=O)Nc3ccccc3)sc2c1 | – | 21.8 µM (active)
Cc1c(NC(=O)c2ccc(C(C)(C)C)cc2)cccc1-c1cn(C)c(=O)c(Nc2ccc(C(=O)N3CCOCC3)cc2)n1 | -15.3% | –
C/C(=N\O)c1ccc(OCC(=O)N2CCCCC2)cc1 | – | 8.69 µM (active)
NC(=O)c1cccc2[nH]c(-c3ccc([C@H]4CCCN4)cc3F)nc12 | – | 17.3 µM (active)

Compound | activity change, negative = inhibition | Potency
CCCCCCCC/C=C/C(=O)O | -2.36% | –
CC[C@@]1(O)C[C@H](O[C@H]2C[C@H](N(C)C)[C@H](O[C@H]3C[C@H](O)[C@H](O[C@H]4CCC(=O)[C@H](C)O4)[C@H](C)O3)[C@H](C)O2)c2c(cc3c(c2O)C(=O)c2c(O)cccc2C3=O)[C@@H]1C(=O)OC | -13.4% | –
C[C@@H](O[C@H]1OCCN(Cc2n[nH]c(=O)[nH]2)[C@@H]1c1ccc(F)cc1)c1cc(C(F)(F)F)cc(C(F)(F)F)c1 | 116% | –
CN(C)CCCSc1ccccc1NC(=O)/C=C/c1ccccc1 | – | 8.69 µM (active)
CN(C)c1ccc(/C=C2\C(=O)Nc3ccccc32)cc1 | – | 10.9 µM (active)
CN(C)c1cc(NC(=O)CNC(C)(C)C)c(O)c2c1C[C@@H]1C[C@H]3[C@H](N(C)C)C(=O)C(C(N)=O)=C(O)[C@@]3(O)C(=O)C1=C2O | -7.85% | –
O=S(=O)(O)c1ccc2nc(-c3ccccc3)[nH]c2c1 | – | 1.73 µM (active)
COc1ccc(-c2cc(=O)c3c(O)cc(O)cc3o2)cc1O | – | 13.8 µM (active)
CCCC(=O)OC[C@@H](OC(=O)CCC)[C@@H](OC(=O)CCC)[C@H](Cn1c2nc(=O)[nH]c(=O)c-2nc2cc(C)c(C)cc21)OC(=O)CCC | -15.1% | –
CC(=O)Oc1ccccc1C(=O)Nc1ncc([N+](=O)[O-])s1 | – | 2.24 µM (active)
C[C@@H](N)c1ccc(C(=O)Nc2ccnc3[nH]ccc23)cc1 | -12% | –
Cc1ccc(C(=O)c2ccc(CC(=O)O)n2C)cc1 | -24.3% | –
O=C(Oc1ccccc1)c1cccc(C(=O)Oc2ccccc2)c1 | – | 4.47 µM (active)
CN(C)c1ccc(C(=C2C=CC(=[N+](C)C)C=C2)c2ccccc2)cc1 | -25.3% | –
O=C(c1ccccc1)c1ccc2n1CCC2C(=O)O (stereo not drawn) | – | 17.3 µM (active)
CC(C)c1ccc2oc3nc(N)c(C(=O)O)cc3c(=O)c2c1 | – | 1.95 µM (active)
CNC1[C@H](O)C(O[C@@H]2C(O)C(O[C@H]3O[C@H]([C@@H](C)NC)CC[C@H]3N)[C@@H](N)C[C@H]2N)OC[C@]1(C)O (stereo partly drawn) | 16.6% | –
COc1cc2nc(-c3ccc(N4CCN(C)CC4)cc3)nc(NCCN3CCOCC3)c2cc1OC | -20.6% | –
O=C(O)c1cc([N+](=O)[O-])ccc1NCCCc1ccccc1 | – | 19.5 µM (active)
